TTR transcr act = activators of transthyretin transcription. SH-SY5Y TTR promoter Gaussia luciferase, luminescence; 100% = recombinant luciferase protein wells. activation, % at 16.7 µM. actives 1.3% (n = 92,000);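 active = activation above the mean of all tested compounds plus 3 SD, cut at about 9.5% in these data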;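 note: cells exposed to compounds for one day before reading; 0% = median of all test compound wells on the plate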
HuH7 TTR inh = counter-screen for TTR activators: TTR transcription inhibitors in HuH7 cells. AID 1117279. actives 4% (n = 1,100). shares compounds with TTR transcr act. HuH7 TTR promoter-Gaussia luciferase reporter, luminescence. inhibition, % at 16.7 µM;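 active = average inhibition above the solvent-only control wells' mean plus 3 SD, cut at about 15% in these data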;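 note: 0% = cells with DMSO only and 100% = cells with inhibitor control FD; inhibitors lower well luminescence so higher value means more inhibition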
TTR up confirm = confirmation of human transthyretin transcription activators. shares compounds with TTR transcr act. SHSY5Y TTR promoter Gaussia luciferase, luminescence; 100% = purified Lucia enzyme wells, no cells. activation, % at 16.7 µM. 1,100 tested, under 10 active. AID 1117280;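 active = mean activation above a set limit taken from the earlier primary screen, cut at about 11% in these data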;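 note: 0% = DMSO-treated cells and 100% = recombinant Lucia luciferase without cells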
Numbers without * were called inactive. Only a selection was taken, and hits are over-represented in it overall.

`Cn1c(N)c(C(=O)COC(=O)/C=C/c2ccc(Cl)c(Cl)c2)c(=O)n(C)c1=O` gave TTR transcr act -1.
Screening CC1(C(=O)NS(=O)(=O)c2ccc(Cl)cc2)CCN1C(=O)CCc1ccccc1 (configuration not stated) returned TTR transcr act -3.
`COc1ccc(Nc2nccc3c2ncn3C)cc1` gave TTR transcr act 0.
`CC1CC(=O)Nc2ccccc2N1C(=O)CSc1nnnn1C` (configuration not stated) gave TTR transcr act 14*, HuH7 TTR inh -6 and TTR up confirm 0.
Screening CC(=O)c1c(C(C)=O)c(C)n(-c2cccc3cccnc23)c1C returned TTR transcr act -2.
For COc1cccc(OCc2cc(C(=O)N3CCN(c4ccccc4O)CC3)no2)c1 the results were TTR transcr act 11*, HuH7 TTR inh 4 and TTR up confirm 1.
For O=C(OCc1ccccc1F)c1cc2ccccc2cc1O the results were TTR transcr act 11*, HuH7 TTR inh -4 and TTR up confirm 1.
`O=C(NCc1ccccc1C(F)(F)F)c1cccc2c1C(=O)c1ccc(N3CCCCC3)cc1S2(=O)=O` gave TTR transcr act 2.
Screening CCOC(=O)C1=C[C@@H](C(C)(C)C)N(S(=O)(=O)c2ccc([N+](=O)[O-])cc2)[C@H]1c1ccccc1 returned TTR transcr act -3.
Screening N#Cc1ccc(C(=O)NCC(c2ccco2)N2CCCCC2)cc1 (configuration not stated) returned TTR transcr act -2.
`Cc1ccc(N(CC(=O)NCc2ccc(F)cc2)C(=O)c2csnn2)cc1C` gave TTR transcr act 11*, HuH7 TTR inh -16 and TTR up confirm 0.
For Cc1ccc(C(C)(c2ccc(N)cc2)c2ccc(N)cc2)cc1 the results were TTR transcr act -2.
For CSc1ccccc1OCc1cc(C(=O)N2CCN3CCCC3C2)no1 (configuration not stated) the results were TTR transcr act -1.
`CN(C)NC(=O)c1cccc(Cl)c1` gave TTR transcr act 3.
Screening O=C(NCc1cccc(Cl)c1)c1ccc(-c2csnn2)cc1 returned TTR transcr act 0.
Screening C[C@@H]1CCCCO[C@H](CN(C)Cc2ccc3c(c2)OCO3)[C@@H](C)CN([C@H](C)CO)C(=O)c2cc(NC(=O)c3ccccc3)ccc2O1 returned TTR transcr act 1.
CNC(=O)COC(=O)c1cc(=O)[nH]c2ccccc12 was read as TTR transcr act 1.
CC1(C)O[C@@H]2[C@H](O1)[C@@H](O)C[C@H]2n1cnc2c(Cl)ncnc21 was read as TTR transcr act 0.
For Cc1ccccc1-c1cc2c(c3c1ccn3C)C1CCC2C1 (configuration not stated) the results were TTR transcr act 10*, HuH7 TTR inh -6 and TTR up confirm 1.
Cc1cccc(Cn2c(=O)c3c(nc4n3CCN4Cc3ccco3)n(C)c2=O)c1 was read as TTR transcr act 0.
O=S(=O)(NCCC1CC1(Cl)Cl)c1ccccc1 (configuration not stated) was read as TTR transcr act 0.
Screening N#Cc1ccc(OCC(=O)OCC(=O)Nc2sccc2C(N)=O)cc1 returned TTR transcr act -1.
Screening Nc1nc(COC(=O)C2CC(=O)N(CCc3ccccc3)C2)nc(Nc2ccccc2)n1 (configuration not stated) returned TTR transcr act 1.
Screening O=C(Nc1ccc(N2C(=O)CC(c3ccccc3)C2=O)c(Cl)c1)c1ccccn1 (configuration not stated) returned TTR transcr act 38*, HuH7 TTR inh -4 and TTR up confirm 1.
Screening Cc1ccc([C@H]2C[C@H](n3cc(COC(=O)c4ccccc4)nn3)[C@@H](O)CN2C(=O)c2cccs2)cc1 returned TTR transcr act -2.
O=C(NCCCn1ccnc1)c1cc(C2CC2)on1 was read as TTR transcr act 10*, HuH7 TTR inh -2 and TTR up confirm 1.
For CCN1C(=O)[C@H]2[C@H]3CN=C(SCc4ccc(C#N)cc4)N3[C@@](C)(C(=O)OC)[C@H]2C1=O the results were TTR transcr act -1.
O=C(NCc1ccccc1)NC(=O)c1ccc(Cl)cc1 was read as TTR transcr act 25*, HuH7 TTR inh -10 and TTR up confirm 0.
C=CC[C@@H](CC(=O)N[C@H](CO)Cc1ccccc1)C(=O)N[C@@H](COC(=O)[C@@H](CC=C)Cc1ccc(F)cc1)Cc1ccccc1 was read as TTR transcr act 4.
`CC(=O)c1cc(-c2cccc(CO)c2)c(=O)n2c1CCC2` gave TTR transcr act 1.
Screening CCNC(=O)C1(C)CCCN(C(=O)c2ccc3c(c2)C(C)(C)CCC3(C)C)C1 (configuration not stated) returned TTR transcr act 1.
Cn1c(=O)n(C)c2cc(N3CCOCC3)c(NC(=O)c3cccc(Cl)c3)cc21 was read as TTR transcr act 0.
`O=C(Nc1ccc(C(F)(F)F)cc1)OC1CC2CC1[C@H]1CCCCN1[C@H]2Cc1ccccc1` (some centres not stated) gave TTR transcr act -1.

Screens: PubChem BioAssay, The Scripps Research Institute Molecular Screening Center
